Cardio protect = myocardial damage modulation in H9c2 cells | protection from H2O2 cell death, % at 20 µM | AID 588492 | actives 0.63% (n = 360,000) | H9c2 cardiomyocytes, H2O2 injury protection, ATPLite, 2 h;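 active means compounds giving at least 50% protection of heart cells from peroxide-induced death in the single-dose screen, raw or plate-pattern-corrected value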;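 further: 0% = DMSO wells with peroxide and 100% = DMSO wells without peroxide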
Mot1-301 SUMO = inhibitors of SUMOylation pathway: yeast Mot1-301 growth rescue | actives 1% (n = 320,000) | AID 2716 | growth rescue, % at 18.8 µM | S. cerevisiae Mot1-301 growth rescue, ATP luminescence, 38.5C; percent above DMSO median, 100 means doubled;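 active means every valid replicate shows activation above 250% relative to neutral control wells; inactive means the rest, any valid replicate at or below 250%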;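 further: OY570 slx delta 5 strain wells were the positive control but not used for scaling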
AHR activator = activators of human aryl hydrocarbon receptor; activation, % at 5 µM; AID 2796; AHR-responsive luciferase reporter cells, luminescence; actives 2.5% (n = 320,000); P35869; in the data active means activation above about 47%;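 further: 0% = vehicle wells and 100% = reference agonist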
Target sequence (P35869 whole entry, looked up): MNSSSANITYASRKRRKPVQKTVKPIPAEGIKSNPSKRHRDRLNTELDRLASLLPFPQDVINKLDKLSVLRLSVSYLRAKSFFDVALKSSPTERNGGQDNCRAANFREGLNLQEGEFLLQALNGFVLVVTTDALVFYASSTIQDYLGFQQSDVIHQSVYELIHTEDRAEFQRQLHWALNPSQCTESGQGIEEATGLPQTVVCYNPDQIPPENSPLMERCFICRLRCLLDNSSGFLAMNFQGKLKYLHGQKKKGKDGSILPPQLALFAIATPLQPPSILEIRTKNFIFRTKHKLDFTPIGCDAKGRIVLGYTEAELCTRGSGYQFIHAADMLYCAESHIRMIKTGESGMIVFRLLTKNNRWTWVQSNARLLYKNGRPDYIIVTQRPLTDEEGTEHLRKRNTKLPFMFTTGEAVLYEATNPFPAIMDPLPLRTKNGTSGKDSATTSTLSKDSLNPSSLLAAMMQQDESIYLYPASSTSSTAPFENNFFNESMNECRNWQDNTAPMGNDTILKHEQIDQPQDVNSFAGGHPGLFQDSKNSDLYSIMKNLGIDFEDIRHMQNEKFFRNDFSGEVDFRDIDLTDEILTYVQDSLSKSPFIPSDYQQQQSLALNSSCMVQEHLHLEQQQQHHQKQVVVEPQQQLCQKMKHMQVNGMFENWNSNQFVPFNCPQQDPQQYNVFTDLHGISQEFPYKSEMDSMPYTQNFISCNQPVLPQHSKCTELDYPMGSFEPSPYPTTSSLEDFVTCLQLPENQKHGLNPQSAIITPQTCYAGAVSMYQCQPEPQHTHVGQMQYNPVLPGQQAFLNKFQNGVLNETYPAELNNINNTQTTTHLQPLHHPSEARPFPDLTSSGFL
AI-2 QS modul = modulates the Vibrio harveyi AI-2 quorum sensing system; Vibrio harveyi JMH597 AI-2 luminescence/OD600 ratio, 9 h; hits give low values; strain lacks LuxN and CqsS sensors; 0 = neutral-control median; activity change, % at 7.5 µM; actives 0.4% (n = 300,000); in the data active means activity change below about -75%, passing the limit was not always enough;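 further: luminescence divided by OD600 gain over 9 h not by final OD600 alone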
NTR1 agonist = activates human neurotensin receptor 1; activation, % at 20 µM; NTR1-U2OS beta-arrestin-GFP spot imaging, agonist mode; P30989; actives 0.17% (n = 330,000);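 active means activation at or above 40% of the spot to cytoplasm intensity ratio, with at least 20 cells analyzed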;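 further: 0% = DMSO without peptide and 100% = 100 nM NTR1 peptide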
NR3A LBD binder = modulators (binders) of human NR3A ligand-binding domain. NR3A LBD differential scanning fluorimetry, Tm shift; 0% = protein alone, 100% = glycine-bound protein. actives 2.5% (n = 340,000). AID 1259313. Tm shift relative to glycine control, % at 25 µM;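 active means melting temperature shift of at least 10% of the positive control shift, at one fixed dose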
AHR act confirm = human AHR activation, confirmation; shares compounds with AHR activator; human cells, AHR-responsive luciferase reporter, luminescence; activation, % at 9 µM; actives 87% (n = 2,300); in the data active means activation above about 49%;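 further: HepG2 hepatoma cells carrying a DRE-driven firefly luciferase reporter; 0% = vehicle wells and 100% = reference agonist wells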
PXR act counter = counter-screen for AHR activators: human PXR activators. shares compounds with AHR activator. cell-based PXR reporter, luciferase luminescence. activation, % at 11.6 µM. actives 88% (n = 2,300). AID 434939; in the data active means activation above about 11%;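 further: human hepatoma DPX-2 cells expressing full-length human PXR; 0% = DMSO and 100% = reference agonist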
* hit, by the source's call. Only some compounds are listed: those with a hit (about 6.2% of all), similar ones and a draw of the others.

Screening CCc1ccc(N2CC(C(=O)N3CCN(S(=O)(=O)c4cccc(F)c4)CC3)CC2=O)cc1 (stereo not given) returned Cardio protect -11.9.
For COc1ccc(NC(=O)Nc2ccc(F)cc2)c(C)c1 the results were Cardio protect 0.7, Mot1-301 SUMO 1.7, AHR activator 111.0*, AI-2 QS modul 38.6, NTR1 agonist -2.1, NR3A LBD binder 3.2, AHR act confirm 11.1 and PXR act counter 25.4*.
CC(=O)c1c(C)nc(-c2ccc(Cl)cc2)nc1NC(=O)C(C)C was read as Cardio protect -1.9, Mot1-301 SUMO -0.5, AHR activator 115.7*, AI-2 QS modul 10.3, NTR1 agonist -1.0, NR3A LBD binder 1.6, AHR act confirm 136.9* and PXR act counter 45.5*.
COc1ccccc1-c1noc2c1C(=O)N(C(=O)OC(C)(C)C)CC2 was read as Cardio protect 18.9.
Screening COc1ccc(NC(=S)NC(=O)c2ccccc2Cl)cc1 returned Cardio protect -7.0, Mot1-301 SUMO -1.5, AHR activator -7.7, AI-2 QS modul 0.1, NTR1 agonist 0.5 and NR3A LBD binder 0.1.
`Nc1ccc(Nc2nc(-c3cccs3)cs2)cc1` gave Cardio protect -10.1, Mot1-301 SUMO -5.2, AHR activator 117.1*, AI-2 QS modul 18.1, NTR1 agonist -0.2, NR3A LBD binder 0.1, AHR act confirm 12.3 and PXR act counter 16.2*.
Screening Cc1cccc(-c2nc(C#N)c(NC3CCCCC3)o2)c1 returned Cardio protect -20.6, Mot1-301 SUMO 4.6, AHR activator 144.7*, AI-2 QS modul 23.6, NTR1 agonist 3.0, NR3A LBD binder -12.6, AHR act confirm 7.1 and PXR act counter 86.0*.
Screening O=S(=O)(NNc1ncc(C(F)(F)F)cc1Cl)c1ccc(F)cc1F returned Cardio protect 21.5, Mot1-301 SUMO -6.5, AHR activator 113.8*, NTR1 agonist -0.6, NR3A LBD binder 3.8 and AHR act confirm 103.2*.
Screening COc1cccc(/C=N/N(C)C2=NS(=O)(=O)c3ccccc32)c1O returned Cardio protect 3.7, Mot1-301 SUMO 2.9, AHR activator 0.4, AI-2 QS modul 12.4, NTR1 agonist 5.2 and NR3A LBD binder -0.3.
For CC[C@@H]1C/C=C\Cc2ccccc2[C@@H](C(=O)C[C@H](O)CC(C)=O)OC1=O the results were Cardio protect 15.7, Mot1-301 SUMO 1.7, AHR activator -0.4, NTR1 agonist -1.3 and NR3A LBD binder 1.2.
CCc1nnc(NC(=O)CSc2nc3ccccc3s2)s1 was read as Cardio protect 2.7, Mot1-301 SUMO 29.0, AHR activator 4.1, AI-2 QS modul 7.6, NTR1 agonist -1.3 and NR3A LBD binder 7.3.
Cc1ccc(O)c(NC(=O)c2cccc(NC(=O)c3ccco3)c2)c1 was read as Cardio protect 22.9, Mot1-301 SUMO 93.7, AHR activator 103.9*, AI-2 QS modul 4.5, NTR1 agonist -1.7, NR3A LBD binder -5.1, AHR act confirm 129.4* and PXR act counter 20.8*.
Cc1cc(C(=O)Nc2ccc3ccccc3c2)c(C)o1 was read as Cardio protect -11.7, Mot1-301 SUMO 19.8, AHR activator 14.5, AI-2 QS modul 19.3, NTR1 agonist 3.0 and NR3A LBD binder 7.2.
Screening O=C(c1ccccc1)c1ccc(OCC(O)CN2CCN(S(=O)(=O)N3CCCCC3)CC2)cc1 (stereo not given) returned Cardio protect -11.6, AHR activator 2.8, AI-2 QS modul 25.2, NTR1 agonist 0.1 and NR3A LBD binder 1.4.
O=C(CCNS(=O)(=O)c1ccc2ccccc2c1)NCCOc1ccccc1 was read as Cardio protect -4.4, NTR1 agonist -0.4 and NR3A LBD binder 0.3.
CC(=O)N1CC(C(=O)Nc2ccc3c(c2)OCO3)Oc2ccccc21 (stereo not given) was read as Cardio protect -2.9, Mot1-301 SUMO -3.4, AHR activator 101.8*, NTR1 agonist 0.2, NR3A LBD binder -2.4, AHR act confirm 121.0* and PXR act counter 34.4*.
Screening CN(C)C(=O)CNC(=O)CN1C(=O)NC2(CCCc3sccc32)C1=O (stereo not given) returned Cardio protect 2.9, Mot1-301 SUMO -10.1, AHR activator -0.3, AI-2 QS modul 21.7, NTR1 agonist -1.6 and NR3A LBD binder -2.2.
COCCN(C(=O)COC(=O)/C=C/c1ccc2c(c1)OCO2)c1c(N)n(Cc2ccccc2)c(=O)[nH]c1=O was read as Cardio protect 10.5, Mot1-301 SUMO -8.1, AHR activator -1.5, NTR1 agonist 2.3 and NR3A LBD binder -0.5.
Screening Cc1cc2c([nH]c3ccccc32)c2c1OC(C)(C)C=C2 returned Cardio protect -10.2, Mot1-301 SUMO 289.6, AHR activator 101.7*, AI-2 QS modul -1.6, NTR1 agonist 10.2, NR3A LBD binder 16.2*, AHR act confirm 119.4* and PXR act counter 72.3*.
For C#CCn1cc(/C=N/NC(=O)c2cc3ccccc3o2)c2ccccc21 the results were Cardio protect 22.8, Mot1-301 SUMO 6.6, AHR activator 112.3*, AI-2 QS modul 44.6, NTR1 agonist 4.2, NR3A LBD binder 13.1* and AHR act confirm 87.3*.
Screening CC1=NN(C(N)=S)C(=O)C1N=Nc1cccc(Cl)c1C (stereo not given) returned Cardio protect -5.0, Mot1-301 SUMO -1.5, AHR activator 138.4*, AI-2 QS modul 45.4, NTR1 agonist 4.4, NR3A LBD binder 8.9, AHR act confirm 138.7* and PXR act counter 16.4*.
Clc1ccsc1-c1csc(-c2cccnc2)n1 was read as Cardio protect -6.3, Mot1-301 SUMO 43.2, AHR activator 84.7*, AI-2 QS modul 5.5, NTR1 agonist 2.1, NR3A LBD binder 1.6, AHR act confirm 142.2* and PXR act counter 25.0*.
Cc1nc(NC(=O)C2CC2)sc1C(=O)Nc1ccc(Br)cc1 was read as Cardio protect 3.1, Mot1-301 SUMO -17.3, AHR activator 102.7*, AI-2 QS modul -1.8, NTR1 agonist 1.6, NR3A LBD binder -4.0, AHR act confirm 103.9* and PXR act counter 32.5*.
Cc1cc(C)n2[nH]c(=O)c(N=Nc3ccc(S(N)(=O)=O)cc3)c2n1 was read as Cardio protect 9.9, Mot1-301 SUMO 10.2, AHR activator -1.2, AI-2 QS modul 23.1, NTR1 agonist -0.8 and NR3A LBD binder 1.0.
Screening CNc1nc(-c2c[nH]c3ccccc23)cs1 returned Cardio protect -1.4, Mot1-301 SUMO -2.3, AHR activator 46.6, AI-2 QS modul 58.9, NTR1 agonist -0.4 and NR3A LBD binder -7.4.
`COc1ccc(N2CCN(C(=O)c3cc4c(-c5ccc(Cl)cc5)nn(C)c4s3)CC2)cc1` gave Cardio protect 0.0, Mot1-301 SUMO 5.0, AHR activator 90.1*, AI-2 QS modul 18.2, NTR1 agonist 4.6, NR3A LBD binder -1.5, AHR act confirm 121.3* and PXR act counter 33.1*.

Assay outcomes: PubChem, several laboratories
